Data as given in the supplement of paper PMC10849652.
About 7,900 targets were measured; listed, in parts, are those with a hit and a random draw of the rest. About 0.6% of all pairs of compound and target were hits.

compound: Cc1ccc(C(=O)N(CCCN)[C@@H](c2nc3cc(Cl)ccc3c(=O)n2Cc2ccccc2)C(C)C)cc1 [ispinesib]; experiment: log2 fold change, soluble protein after heating vs DMSO (PISA); higher = thermal stabilisation; K562 cells, 10 uM, 30 min; active = over 0.2 and 3.5 SD of the protein, either way, in both replicates (recomputed)
How it was run: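 K562 cells at 2×10^6 cells/mL were given 10 μM compound for 30 min. Aliquots then went through 3 min of heating across 48°C-58°C, were pooled, and were extracted in PBS with 0.5% NP-40 at 4°C, and the supernatant after 21,000xg for 90 min was quantified by TMTpro 16plex LC-MS/MS with channel sums equalised. Thermal stability relative to control samples, from duplicates, is given as log2 fold change.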

UniProt Q92538, sequence (Q92538 whole entry, looked up): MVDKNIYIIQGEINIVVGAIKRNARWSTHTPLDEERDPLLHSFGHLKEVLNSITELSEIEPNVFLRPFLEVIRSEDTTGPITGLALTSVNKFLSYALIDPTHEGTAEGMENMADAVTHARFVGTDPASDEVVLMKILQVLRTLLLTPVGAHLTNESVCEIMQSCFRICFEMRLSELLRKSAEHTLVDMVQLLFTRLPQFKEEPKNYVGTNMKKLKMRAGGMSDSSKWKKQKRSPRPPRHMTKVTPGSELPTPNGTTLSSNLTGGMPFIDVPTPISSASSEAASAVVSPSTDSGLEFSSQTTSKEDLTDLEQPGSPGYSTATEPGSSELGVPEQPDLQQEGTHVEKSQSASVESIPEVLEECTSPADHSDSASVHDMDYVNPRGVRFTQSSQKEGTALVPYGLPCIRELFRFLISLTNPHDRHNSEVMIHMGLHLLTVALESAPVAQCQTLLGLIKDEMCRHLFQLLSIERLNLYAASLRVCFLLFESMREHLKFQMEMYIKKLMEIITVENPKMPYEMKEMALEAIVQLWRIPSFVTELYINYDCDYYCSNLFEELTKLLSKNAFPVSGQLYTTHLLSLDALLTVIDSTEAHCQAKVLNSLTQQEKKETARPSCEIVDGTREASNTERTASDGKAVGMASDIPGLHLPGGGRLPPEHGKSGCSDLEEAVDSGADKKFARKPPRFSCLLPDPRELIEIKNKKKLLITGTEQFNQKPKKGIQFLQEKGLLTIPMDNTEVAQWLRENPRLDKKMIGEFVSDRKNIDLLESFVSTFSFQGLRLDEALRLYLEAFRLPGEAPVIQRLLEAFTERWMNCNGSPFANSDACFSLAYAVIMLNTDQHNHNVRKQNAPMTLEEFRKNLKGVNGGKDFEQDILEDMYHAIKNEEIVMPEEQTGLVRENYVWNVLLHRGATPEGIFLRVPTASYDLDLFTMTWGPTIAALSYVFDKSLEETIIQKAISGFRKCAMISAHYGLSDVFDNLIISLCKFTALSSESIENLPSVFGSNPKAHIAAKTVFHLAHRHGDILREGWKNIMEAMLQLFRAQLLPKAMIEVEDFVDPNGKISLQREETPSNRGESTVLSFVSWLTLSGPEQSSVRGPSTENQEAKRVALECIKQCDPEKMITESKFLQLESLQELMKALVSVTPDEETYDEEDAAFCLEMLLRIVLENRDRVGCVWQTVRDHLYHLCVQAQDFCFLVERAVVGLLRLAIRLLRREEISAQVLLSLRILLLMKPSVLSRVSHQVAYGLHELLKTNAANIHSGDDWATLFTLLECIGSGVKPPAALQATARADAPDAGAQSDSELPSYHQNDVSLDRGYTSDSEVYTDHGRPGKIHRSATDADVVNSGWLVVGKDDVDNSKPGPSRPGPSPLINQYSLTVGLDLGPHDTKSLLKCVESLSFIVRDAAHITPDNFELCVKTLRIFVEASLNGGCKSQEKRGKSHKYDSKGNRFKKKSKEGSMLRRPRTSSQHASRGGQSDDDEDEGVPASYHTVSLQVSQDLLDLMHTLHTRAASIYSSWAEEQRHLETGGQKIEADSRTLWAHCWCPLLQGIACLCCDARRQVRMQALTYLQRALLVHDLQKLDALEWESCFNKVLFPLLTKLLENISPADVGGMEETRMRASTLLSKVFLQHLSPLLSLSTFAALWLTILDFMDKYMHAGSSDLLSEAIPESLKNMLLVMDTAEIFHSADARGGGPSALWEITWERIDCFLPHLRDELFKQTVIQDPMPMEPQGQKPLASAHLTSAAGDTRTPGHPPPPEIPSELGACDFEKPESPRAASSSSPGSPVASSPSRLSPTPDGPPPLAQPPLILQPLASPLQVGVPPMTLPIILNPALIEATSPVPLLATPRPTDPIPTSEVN
UniProt Q8IWJ2, sequence (Q8IWJ2 whole entry, looked up): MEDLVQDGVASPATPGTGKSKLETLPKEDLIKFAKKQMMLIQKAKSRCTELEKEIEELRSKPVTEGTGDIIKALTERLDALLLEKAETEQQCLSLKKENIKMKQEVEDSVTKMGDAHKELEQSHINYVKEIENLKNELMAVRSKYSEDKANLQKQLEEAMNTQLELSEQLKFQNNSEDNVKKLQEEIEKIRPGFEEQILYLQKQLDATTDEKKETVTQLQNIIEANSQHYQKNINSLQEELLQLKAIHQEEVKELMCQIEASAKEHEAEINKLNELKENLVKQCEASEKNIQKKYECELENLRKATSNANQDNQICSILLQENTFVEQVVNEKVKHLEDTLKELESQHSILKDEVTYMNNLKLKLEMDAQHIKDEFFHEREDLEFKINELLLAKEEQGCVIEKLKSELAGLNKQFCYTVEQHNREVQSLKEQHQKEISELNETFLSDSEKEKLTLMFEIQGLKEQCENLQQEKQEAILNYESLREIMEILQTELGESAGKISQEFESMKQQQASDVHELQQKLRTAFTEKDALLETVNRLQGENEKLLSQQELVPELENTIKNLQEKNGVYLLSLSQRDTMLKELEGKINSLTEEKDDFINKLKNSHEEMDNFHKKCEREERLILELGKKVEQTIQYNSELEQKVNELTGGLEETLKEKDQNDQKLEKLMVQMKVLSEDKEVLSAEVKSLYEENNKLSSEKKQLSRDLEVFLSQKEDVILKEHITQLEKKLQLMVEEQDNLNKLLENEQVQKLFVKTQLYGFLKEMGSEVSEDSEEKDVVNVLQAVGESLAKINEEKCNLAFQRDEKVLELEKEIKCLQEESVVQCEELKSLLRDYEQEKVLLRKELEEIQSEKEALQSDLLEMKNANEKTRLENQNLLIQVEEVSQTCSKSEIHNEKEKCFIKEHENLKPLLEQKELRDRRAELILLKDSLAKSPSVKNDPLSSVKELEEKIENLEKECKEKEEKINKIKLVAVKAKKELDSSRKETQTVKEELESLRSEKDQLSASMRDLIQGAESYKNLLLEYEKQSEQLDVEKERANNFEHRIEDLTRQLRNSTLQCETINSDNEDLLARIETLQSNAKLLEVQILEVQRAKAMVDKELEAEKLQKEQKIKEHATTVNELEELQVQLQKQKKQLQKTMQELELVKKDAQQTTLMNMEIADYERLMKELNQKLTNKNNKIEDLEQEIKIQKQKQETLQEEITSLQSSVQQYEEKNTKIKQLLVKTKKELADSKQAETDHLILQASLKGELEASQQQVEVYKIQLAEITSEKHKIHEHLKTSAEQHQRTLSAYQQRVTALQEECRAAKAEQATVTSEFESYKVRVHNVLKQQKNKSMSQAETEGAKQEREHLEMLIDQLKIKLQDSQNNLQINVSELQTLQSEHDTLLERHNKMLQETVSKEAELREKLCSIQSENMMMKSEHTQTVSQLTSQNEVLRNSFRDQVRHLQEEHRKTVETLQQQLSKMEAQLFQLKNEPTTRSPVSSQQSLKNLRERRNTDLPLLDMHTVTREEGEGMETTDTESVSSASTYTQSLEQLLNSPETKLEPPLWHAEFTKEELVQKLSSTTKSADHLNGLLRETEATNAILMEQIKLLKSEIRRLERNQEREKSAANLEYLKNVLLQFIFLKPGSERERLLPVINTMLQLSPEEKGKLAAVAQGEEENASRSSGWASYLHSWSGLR
UniProt O00291, sequence (O00291 whole entry, looked up): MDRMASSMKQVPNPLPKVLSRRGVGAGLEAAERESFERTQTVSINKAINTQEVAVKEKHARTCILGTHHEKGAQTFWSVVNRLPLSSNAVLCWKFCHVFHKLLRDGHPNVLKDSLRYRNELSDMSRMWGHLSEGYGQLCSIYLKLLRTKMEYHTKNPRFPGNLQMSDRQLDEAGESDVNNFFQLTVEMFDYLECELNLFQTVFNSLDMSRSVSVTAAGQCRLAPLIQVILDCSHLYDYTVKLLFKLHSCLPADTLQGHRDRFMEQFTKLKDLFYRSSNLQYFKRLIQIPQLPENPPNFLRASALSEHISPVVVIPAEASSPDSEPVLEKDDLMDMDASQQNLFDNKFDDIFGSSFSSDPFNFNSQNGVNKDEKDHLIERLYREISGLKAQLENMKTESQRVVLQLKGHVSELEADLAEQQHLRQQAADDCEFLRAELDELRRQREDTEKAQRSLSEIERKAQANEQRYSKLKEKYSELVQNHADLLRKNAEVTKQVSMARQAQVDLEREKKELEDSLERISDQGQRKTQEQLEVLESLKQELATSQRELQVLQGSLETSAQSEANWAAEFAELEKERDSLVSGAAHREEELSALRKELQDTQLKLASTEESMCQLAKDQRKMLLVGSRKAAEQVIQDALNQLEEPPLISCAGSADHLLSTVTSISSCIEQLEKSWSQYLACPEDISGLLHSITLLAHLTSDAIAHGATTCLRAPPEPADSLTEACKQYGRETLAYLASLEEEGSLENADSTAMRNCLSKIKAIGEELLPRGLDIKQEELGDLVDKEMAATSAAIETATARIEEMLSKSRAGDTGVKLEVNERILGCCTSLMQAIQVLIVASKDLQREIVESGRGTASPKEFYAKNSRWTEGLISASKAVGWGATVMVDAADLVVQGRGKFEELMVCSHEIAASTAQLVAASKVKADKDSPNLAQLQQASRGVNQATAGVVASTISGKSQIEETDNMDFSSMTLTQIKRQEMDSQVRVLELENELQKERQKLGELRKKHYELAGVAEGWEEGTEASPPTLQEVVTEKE
UniProt P29083, sequence (P29083 whole entry, looked up): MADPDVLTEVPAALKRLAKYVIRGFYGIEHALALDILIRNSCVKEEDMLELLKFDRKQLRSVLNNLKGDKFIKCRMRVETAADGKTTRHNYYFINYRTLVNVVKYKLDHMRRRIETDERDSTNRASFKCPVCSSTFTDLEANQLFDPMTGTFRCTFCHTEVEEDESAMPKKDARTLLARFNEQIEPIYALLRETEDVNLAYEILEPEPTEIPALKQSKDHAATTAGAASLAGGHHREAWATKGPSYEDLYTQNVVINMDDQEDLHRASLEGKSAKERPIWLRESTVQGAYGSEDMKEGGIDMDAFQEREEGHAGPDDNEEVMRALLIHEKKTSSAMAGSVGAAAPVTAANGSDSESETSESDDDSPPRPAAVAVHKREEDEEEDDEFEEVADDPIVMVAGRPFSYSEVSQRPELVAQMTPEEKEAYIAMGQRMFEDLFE

Row | Target | log2 fold change
1 | FBXO3 (UniProt Q9UK99) | 0.082 (inactive)
2 | HMOX2 (UniProt P30519) | -0.028 (inactive)
3 | GLS isoform 3 (UniProt O94925) | 0.219 (inactive)
4 | H1FX (UniProt Q92522) | -0.016 (inactive)
5 | GBF1 (UniProt Q92538) | 0.012 (inactive)
6 | GTF2E1 (UniProt P29083) | -0.028 (inactive)
7 | GLCCI1 (UniProt Q86VQ1) | 0.239 (inactive)
8 | FNTA (UniProt P49354) | 0.06 (inactive)
9 | HIP1 (UniProt O00291) | -0.033 (inactive)
10 | HIST2H3A (UniProt Q71DI3) | -0.081 (inactive)
11 | GCC2 (UniProt Q8IWJ2) | -0.173 (inactive)
